Reference: PubChem BioAssay (EPA / NIEHS)
Results filed as inconclusive are left out. Calls of active or inactive are those of the source. The calls were made as follows: active = hit-call score of the fitted dose curve at least 0.9, where 1 is the maximum; inconclusive = response in the unintended direction; inactive = score below 0.9.

What was measured:
[1] = target: rat Thyrotropin Releasing Hormone Receptor (TRH), Trhr (gene 25570) (UniProt Q01717); test: NVS_GPCR_rTRH: NovaScreen (NVS) G Protein-Coupled Receptor Assay for rat Thyrotropin Releasing Hormone Receptor (TRH) (AID 2283329);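 also: hit means lower bound tracer signal versus DMSO baseline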
Chain of rat Thyrotropin Releasing Hormone Receptor (TRH), Trhr (gene 25570) (Q01717 whole entry, looked up): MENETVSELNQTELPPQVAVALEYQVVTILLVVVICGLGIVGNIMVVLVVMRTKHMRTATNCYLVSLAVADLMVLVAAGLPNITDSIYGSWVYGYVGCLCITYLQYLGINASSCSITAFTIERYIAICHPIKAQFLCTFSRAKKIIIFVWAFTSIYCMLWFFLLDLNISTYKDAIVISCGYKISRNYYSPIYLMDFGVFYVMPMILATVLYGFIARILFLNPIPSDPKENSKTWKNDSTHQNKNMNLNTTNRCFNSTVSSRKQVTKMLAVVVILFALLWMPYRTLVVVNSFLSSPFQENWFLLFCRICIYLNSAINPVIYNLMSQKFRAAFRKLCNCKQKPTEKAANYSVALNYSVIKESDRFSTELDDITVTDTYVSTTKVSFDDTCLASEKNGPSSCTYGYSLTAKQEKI
Procedure, shortened: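 Rat forebrain membrane prep, radioligand displacement, filter scintillation readout at 4 h. Single conc 25 uM, duplicate; actives retested as concentration series. DMSO = negative control/baseline.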

[2] = target: chimpanzee Androgen Receptor (AR), AR (gene 747460) (UniProt O97775); test: NVS_NR_cAR: NovaScreen (NVS) Nuclear Receptor Binding Assay for chimpanzee Androgen Receptor (AR) (AID 2283346);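 also: radioligand displacement from AR measured by scintillation counting in a cell-free assay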
Chain of chimpanzee Androgen Receptor (AR), AR (gene 747460) (O97775 whole entry, looked up): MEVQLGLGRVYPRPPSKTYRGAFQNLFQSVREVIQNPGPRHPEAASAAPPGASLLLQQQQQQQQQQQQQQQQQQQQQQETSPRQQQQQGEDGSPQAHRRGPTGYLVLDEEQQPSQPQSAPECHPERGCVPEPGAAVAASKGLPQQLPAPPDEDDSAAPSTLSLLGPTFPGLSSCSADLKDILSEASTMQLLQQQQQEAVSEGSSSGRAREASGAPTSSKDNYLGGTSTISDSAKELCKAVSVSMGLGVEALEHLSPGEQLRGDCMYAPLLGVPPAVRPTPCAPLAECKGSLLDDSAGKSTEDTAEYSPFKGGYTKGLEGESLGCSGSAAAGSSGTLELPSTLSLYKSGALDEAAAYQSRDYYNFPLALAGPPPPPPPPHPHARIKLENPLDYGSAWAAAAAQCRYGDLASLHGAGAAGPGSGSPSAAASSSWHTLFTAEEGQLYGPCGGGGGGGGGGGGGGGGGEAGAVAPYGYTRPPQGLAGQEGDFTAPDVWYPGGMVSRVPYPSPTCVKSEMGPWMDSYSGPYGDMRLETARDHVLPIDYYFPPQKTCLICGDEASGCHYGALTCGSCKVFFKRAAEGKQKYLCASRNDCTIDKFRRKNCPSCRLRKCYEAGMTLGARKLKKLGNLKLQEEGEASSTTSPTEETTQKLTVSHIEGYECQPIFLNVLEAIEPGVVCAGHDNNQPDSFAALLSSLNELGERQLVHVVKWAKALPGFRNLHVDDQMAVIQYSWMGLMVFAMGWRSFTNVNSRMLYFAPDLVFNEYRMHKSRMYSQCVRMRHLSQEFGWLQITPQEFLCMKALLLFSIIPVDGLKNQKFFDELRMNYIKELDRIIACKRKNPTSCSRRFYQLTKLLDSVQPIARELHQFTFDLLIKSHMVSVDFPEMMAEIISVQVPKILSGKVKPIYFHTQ
Procedure, shortened: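 Cell-free radioligand displacement using receptor protein extracted from Sf9/Sf21 cells; bound radioligand measured by scintillation counting 72 hours after chemical dosing. Loss of signal versus DMSO baseline indicates binding; primary screen single-concentration in duplicate at 25 uM, actives followed in concentration series.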

[3] = target: rat Adrenergic Receptor, Alpha 2 (Adra2), Non-selective Binding, Adra2a (gene 25083) (UniProt P22909); test: NVS_GPCR_rAdra2_NonSelective: NovaScreen (NVS) G Protein-Coupled Receptor Assay for rat Adrenergic Receptor, Alpha 2 (Adra2), Non-selective Binding (AID 2283299)
Chain of rat Adrenergic Receptor, Alpha 2 (Adra2), Non-selective Binding, Adra2a (gene 25083) (P22909 whole entry, looked up): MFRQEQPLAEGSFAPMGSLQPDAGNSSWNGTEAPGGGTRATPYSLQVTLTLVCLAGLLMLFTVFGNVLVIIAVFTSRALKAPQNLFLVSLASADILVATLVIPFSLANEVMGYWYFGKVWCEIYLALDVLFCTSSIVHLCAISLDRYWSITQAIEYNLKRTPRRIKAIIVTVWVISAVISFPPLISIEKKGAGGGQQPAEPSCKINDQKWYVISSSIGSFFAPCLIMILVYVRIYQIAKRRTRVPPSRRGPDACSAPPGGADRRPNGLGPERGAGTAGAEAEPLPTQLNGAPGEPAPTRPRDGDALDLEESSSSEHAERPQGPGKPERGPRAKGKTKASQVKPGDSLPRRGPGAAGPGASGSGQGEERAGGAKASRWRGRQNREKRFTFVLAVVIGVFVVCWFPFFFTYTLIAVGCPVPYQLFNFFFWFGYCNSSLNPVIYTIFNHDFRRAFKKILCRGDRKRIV
Procedure, shortened: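 Filter-based scintillation counting of radioligand binding to rat cortical membrane receptors, measured 1.25 hours post-dosing; loss of signal versus DMSO indicates displacement. Initial single-concentration duplicate at 25 uM, then concentration series.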

[4] = target: human Peripheral-type Benzodiazepine Receptor (PBR), TSPO (gene 706) (UniProt P30536); test: NVS_MP_hPBR: NovaScreen (NVS) Membrane Protein Assay for human Peripheral-type Benzodiazepine Receptor (PBR) (AID 2283331);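 also: hits reduce radioligand binding relative to DMSO baseline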
Chain of human Peripheral-type Benzodiazepine Receptor (PBR), TSPO (gene 706) (P30536 whole entry, looked up): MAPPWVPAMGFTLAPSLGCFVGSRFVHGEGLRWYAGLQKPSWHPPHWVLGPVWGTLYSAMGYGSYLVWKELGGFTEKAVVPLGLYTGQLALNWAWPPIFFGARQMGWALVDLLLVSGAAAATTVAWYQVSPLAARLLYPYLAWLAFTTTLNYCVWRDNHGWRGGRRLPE
Procedure, shortened: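 Using human colon-derived membranes, this one-endpoint binding test reads radioligand loss by scintillation after 1 h. Screening started at 25 uM in duplicate, with positive and negative controls on every plate, and actives moved to dose series.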

[5] = target: rat Peripheral-type Benzodiazepine Receptor (PBR), Tspo (gene 24230) (UniProt P16257); test: NVS_MP_rPBR: NovaScreen (NVS) Membrane Protein Assay for rat Peripheral-type Benzodiazepine Receptor (PBR) (AID 2283335)
Chain of rat Peripheral-type Benzodiazepine Receptor (PBR), Tspo (gene 24230) (P16257 whole entry, looked up): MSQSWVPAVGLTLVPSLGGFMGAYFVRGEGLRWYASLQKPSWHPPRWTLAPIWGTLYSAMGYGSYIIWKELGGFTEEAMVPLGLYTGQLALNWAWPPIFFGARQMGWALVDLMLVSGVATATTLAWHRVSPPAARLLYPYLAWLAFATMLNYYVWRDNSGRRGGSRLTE
Procedure: NVS_MP_rPBR is a biochemical, single-readout assay that uses extracted gene-proteins from Rat kidney membranes in a tissue-based cell-free assay. Measurements were taken 1 hour after chemical dosing in a 48-well plate.NVS_MP_rPBR is one of one assay component(s) measured or calculated from the NVS_MP_rPBR assay. It is designed to make measurements of radioligand binding, a form of binding reporter, as detected with scintillation counting signals by Filter-based radiodetection technology.Data from the assay component NVS_MP_rPBR was analyzed into 1 assay endpoint. This assay endpoint, NVS_MP_rPBR, was analyzed in the positive analysis fitting direction relative to DMSO as the negative control and baseline of activity. Using a type of binding reporter, loss-of-signal activity can be used to understand changes in the binding as they relate to the gene Tspo. Furthermore, this assay endpoint can be referred to as a primary readout, because the performed assay has only produced 1 assay endpoint. To generalize the intended target to other relatable targets, this assay endpoint is annotated to the transporter intended target family, where the subfamily is cholesterol transporter.
Binding assays used specific radioligands (tritiated, iodinated) with non-radioactive competitive displacement ligands in agonist or antagonist protocols (as indicated) and various reference compounds and inhibitors to titrate specific binding to receptors and transporters. Most enzyme assays (CYPs, kinases, phosphatases, proteases, HDACs) used recombinant protein and specific substrates (fluorescence mostly, some colorimetric and radioactive) and inhibitors, followed by a biochemical separation of substrate and product. All assays for the biochemical HTS were initially run in duplicate at a single concentration (10 uM for CYP450 assays and 25 uM for all others). […] Each assay was run with positive and negative controls, and concurrent controls on every plate. The follow-up (secondary) screen tested active chemical-pairs in concentration series, as well as a few additional assays not tested in the primary screen, some selected negative inactives, and several cases re-run in the concentration series for confirmatory purposes.

[6] = target: Sodium channel protein type 1 subunit alpha (Rattus norvegicus) (UniProt P04774); test: NVS_IC_rNaCh_site2: NovaScreen (NVS) Ion Channel Assay for rat Sodium Channel, Site 2 (NaCh) (AID 2283322);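 also: hit means loss of radioligand binding signal relative to DMSO so AC50 marks displacement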
Procedure, shortened: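 Initial duplicate single-point testing at 25 uM, followed by concentration-response runs for actives. Binding of radioligand to rat forebrain membranes quantified after 1 h via filter-based radiodetection.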

[7] = target: rat Gamma-Aminobutyric Acid Type A Receptor, Non-Selective (GABAR-NonSelective), Gabra1 (gene 29705) (UniProt P62813); test: NVS_LGIC_rGABAR_NonSelective: NovaScreen (NVS) Ligand-Gated Ion Channel Assay for rat Gamma-Aminobutyric Acid Type A Receptor, Non-Selective (GABAR-NonSelective) (AID 2283326)
Chain of rat Gamma-Aminobutyric Acid Type A Receptor, Non-Selective (GABAR-NonSelective), Gabra1 (gene 29705) (P62813 whole entry, looked up): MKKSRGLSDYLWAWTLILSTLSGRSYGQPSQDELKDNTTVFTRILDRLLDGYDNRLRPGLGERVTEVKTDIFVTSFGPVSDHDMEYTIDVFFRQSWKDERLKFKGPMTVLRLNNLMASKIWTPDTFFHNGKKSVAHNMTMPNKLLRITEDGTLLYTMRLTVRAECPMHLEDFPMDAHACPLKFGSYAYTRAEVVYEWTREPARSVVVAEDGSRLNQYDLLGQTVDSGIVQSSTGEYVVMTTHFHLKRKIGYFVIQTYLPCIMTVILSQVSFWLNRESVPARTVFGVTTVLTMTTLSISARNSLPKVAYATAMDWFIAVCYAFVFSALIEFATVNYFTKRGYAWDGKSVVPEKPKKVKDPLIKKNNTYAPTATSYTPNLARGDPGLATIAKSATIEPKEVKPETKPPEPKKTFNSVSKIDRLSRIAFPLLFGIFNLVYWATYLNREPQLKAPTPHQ
Procedure, shortened: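 Compounds were first screened in duplicate at 25 uM, with actives run as singleton concentration series (max 50 uM). Binding of a radioligand to rat whole-brain GABA-A preparation was measured by filtration and scintillation counting after 1 h, DMSO baseline.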

[8] = NVS_IC_rCaBTZCHL: NovaScreen (NVS) Ion Channel Assay for Calcium Channel, Type L, Benzothiazepine Site (CaBTZCHL) (AID 2283337)
Procedure, shortened: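 Test chemicals were added to rat cortical membranes and incubated 1.5 h with a tritiated or iodinated radioligand for the benzothiazepine site. Bound ligand was separated by filtration and counted. Actives from the 25 uM duplicate screen were retested in concentration series.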

[9] = target: rat Neonicotinoid receptor (NNR), Chrna7 (gene 25302) (UniProt Q05941); test: NVS_LGIC_rNNR_BungSens: NovaScreen (NVS) Ligand-Gated Ion Channel Assay for rat Neonicotinoid receptor (NNR) (AID 2283315)
Chain of rat Neonicotinoid receptor (NNR), Chrna7 (gene 25302) (Q05941 whole entry, looked up): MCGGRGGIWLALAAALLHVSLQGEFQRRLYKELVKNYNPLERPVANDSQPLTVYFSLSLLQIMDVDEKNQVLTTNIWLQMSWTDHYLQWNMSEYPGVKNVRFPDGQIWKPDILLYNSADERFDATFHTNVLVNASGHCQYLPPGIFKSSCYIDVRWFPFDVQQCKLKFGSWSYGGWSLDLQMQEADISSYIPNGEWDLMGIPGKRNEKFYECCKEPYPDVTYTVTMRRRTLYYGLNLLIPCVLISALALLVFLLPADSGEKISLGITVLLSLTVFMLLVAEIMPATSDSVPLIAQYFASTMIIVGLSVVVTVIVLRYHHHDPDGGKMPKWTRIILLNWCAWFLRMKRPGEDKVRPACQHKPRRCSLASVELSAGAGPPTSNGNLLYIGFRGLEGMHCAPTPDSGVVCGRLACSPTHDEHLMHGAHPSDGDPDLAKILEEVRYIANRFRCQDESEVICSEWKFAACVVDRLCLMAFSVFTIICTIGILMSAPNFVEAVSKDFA
Procedure, shortened: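 Rat cortical membrane preparation incubated 2.5 h with tritiated or iodinated radioligand and test chemical. Bound radioactivity was filtered and counted by scintillation, and displacement was analysed against DMSO.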

[10] = target: bovine Estrogen Receptor (ER), ESR1 (gene 407238) (UniProt P49884); test: NVS_NR_bER: NovaScreen (NVS) Nuclear Receptor Binding Assay for bovine Estrogen Receptor (ER) (AID 2283345);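 also: actives lower the bound radioligand count which means they displace the ER ligand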
Chain of bovine Estrogen Receptor (ER), ESR1 (gene 407238) (P49884 whole entry, looked up): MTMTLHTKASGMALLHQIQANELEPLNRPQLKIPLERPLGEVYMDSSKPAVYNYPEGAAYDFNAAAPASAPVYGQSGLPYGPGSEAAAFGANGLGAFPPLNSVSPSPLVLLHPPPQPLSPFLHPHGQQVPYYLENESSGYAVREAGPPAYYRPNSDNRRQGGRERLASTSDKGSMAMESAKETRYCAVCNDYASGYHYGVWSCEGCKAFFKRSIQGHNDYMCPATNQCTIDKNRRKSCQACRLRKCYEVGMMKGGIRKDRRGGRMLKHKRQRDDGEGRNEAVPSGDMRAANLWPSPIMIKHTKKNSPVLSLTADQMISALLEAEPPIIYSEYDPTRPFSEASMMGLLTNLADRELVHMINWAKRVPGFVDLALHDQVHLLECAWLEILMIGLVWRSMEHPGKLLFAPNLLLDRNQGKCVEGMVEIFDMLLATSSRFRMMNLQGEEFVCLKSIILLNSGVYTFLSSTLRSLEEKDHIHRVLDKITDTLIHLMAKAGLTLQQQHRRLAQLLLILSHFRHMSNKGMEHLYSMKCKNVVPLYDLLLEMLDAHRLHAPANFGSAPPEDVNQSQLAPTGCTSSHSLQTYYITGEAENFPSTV
Procedure, shortened: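 Scintillation counting of displaced radioligand gave the readout; bovine uterine membrane extract supplied the receptor. Measured 18 h post-dose, normalized to DMSO baseline. Single 25 uM duplicate screen preceded concentration-response follow-up.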

With `CC1(C)[C@@H]2CC[C@@]1(C)[C@H](O)C2` as the molecule, how does the outcome [1] read?
The outcome was “inactive”.

For `OCCOCCOCCOCCO`, which outcome [1] is on record?
Its outcome is “inactive”.

What about the outcome [2] of the same molecule?
Its outcome is “inactive”.

For `CCn1c2ccccc2c2cc(N)ccc21`, which AC50 [3] is on record?
The AC50 was 25 µM (active).

What does the source list for `CCN(CC)c1ccc2c(-c3ccccc3C(=O)O)c3ccc(=[N+](CC)CC)cc-3oc2c1`?
outcome [1]: inactive; AC50 [4]: 16.8 µM (active); AC50 [5]: 13.2 µM (active)

For `CCCCCCCCCCC(CO)CCCCCCCC` (centres undefined), which outcome [5] is on record?
Its outcome is “inactive”.

With `O=C(O)C[C@H](O)C[C@H](O)/C=C/c1c(C2CC2)nc2ccccc2c1-c1ccc(F)cc1` as the molecule, how does the AC50 [6] read?
The AC50 was 3.55 µM (active).

Which outcome [1] does the source give for `CC(C)C[C@H]1C(=O)N2CCC[C@H]2[C@]2(O)O[C@](NC(=O)[C@@H]3C=C4c5cccc6[nH]c(Br)c(c56)C[C@H]4N(C)C3)(C(C)C)C(=O)N12` here?
The outcome was “inactive”.

What about the AC50 [2] of the same molecule?
The AC50 was 1.05 µM (active).

For `O=C(O)c1ccc([N+](=O)[O-])cc1`, which AC50 [7] is on record?
The AC50 was 4.02 µM (active).

Which outcome [1] does the source give for `C=C(C)C(=O)O` here?
The outcome was “inactive”.

With `COc1cc2ncnc(Nc3cccc(Cl)c3)c2cc1OC` as the molecule, how does the outcome [4] read?
The outcome was “inactive”.

And the outcome [5]?
The outcome was “inactive”.

What about the outcome [8] of the same molecule?
The outcome was “inactive”.

With `CSc1nnc(C(C)(C)C)c(=O)[nH]1` as the molecule, how does the outcome [9] read?
Its outcome is “inactive”.

With `CN(C)CCCN` as the molecule, how does the outcome [1] read?
Its outcome is “inactive”.

Which outcome [1] does the source give for `C[Si](O[Si](C)(C)C)O[Si](C)(C)C` here?
Its outcome is “inactive”.

With `O=P(c1ccccc1)(c1ccccc1)c1ccccc1` as the molecule, how does the AC50 [6] read?
Its AC50 is 8.17 µM (active).

What about the outcome [8] of the same molecule?
The outcome was “inactive”.

What does the source list for `O=C(Oc1ccccc1)c1ccc(O)cc1`?
AC50 [4]: 9.99 µM (active); AC50 [5]: 4.86 µM (active); outcome [2]: inactive

With `CN(CCOc1ccc(CC2SC(=O)NC2=O)cc1)c1ccccn1` (centres undefined) as the molecule, how does the AC50 [4] read?
Its AC50 is 5.39 µM (active).

What about the AC50 [5] of the same molecule?
The AC50 was 12.9 µM (active).

What about the outcome [10] of the same molecule?
Its outcome is “inactive”.

For `O=C(O)c1ccc(C(=O)O)cc1`, which outcome [1] is on record?
Its outcome is “inactive”.

Which outcome [1] does the source give for `CC(C)(C#N)c1cc(Cn2cncn2)cc(C(C)(C)C#N)c1` here?
Its outcome is “inactive”.
